Potency data for eleven compounds are collected here from PubChem BioAssay (NCATS).

Results filed as inconclusive are left out. Calls of active or inactive are those of the source. The call rests on the fitted dose curve; in most records, active means well fitted inhibition curve with a large enough effect; inconclusive means small, poorly fitted or top-dose-only effect; inactive means flat fitted curve, though single readings scatter.

What all share (experiment): qHTS profiling for inhibitors of Plasmodium falciparum proliferation (AID 504749); further: nearly all actives have a fitted effect of over 60% in size
The subject of one assay is AA1029. As to conditions: P. falciparum in erythrocytes, SYBR Green DNA, 72 h; series mostly up to 12.8 µM. The procedure, abridged: (§1)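 Readout was DNA-dye fluorescence from lysed cultures, ex 485/em 535 nm. Parasitized red cells had grown 72 h with compound; data scaled between 0.29 uM artemisinin and DMSO wells and corrected using vehicle-only plates.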
The subject of a further assay is ATS95. As to conditions: P. falciparum in erythrocytes, SYBR Green DNA, 72 h; series mostly up to 12.8 µM. The procedure, abridged:
as §1

A further assay deals with C2A. As to conditions: P. falciparum in erythrocytes, SYBR Green DNA, 72 h; series mostly up to 12.8 µM. Summed up: as §1
The subject of the next assay is CP211. As to conditions: P. falciparum in erythrocytes, SYBR Green DNA, 72 h; series mostly up to 12.8 µM. Summed up:
as §1

The test system of a further assay is CP215. Conditions: P. falciparum in erythrocytes, SYBR Green DNA, 72 h; series mostly up to 28.7 µM. Summed up: as §1
For a further assay, the system named is CP217. Conditions: P. falciparum in erythrocytes, SYBR Green DNA, 72 h; series mostly up to 12.8 µM. The procedure, abridged: as §1
For a further assay, the system named is CP252. As to conditions: P. falciparum in erythrocytes, SYBR Green DNA, 72 h; series mostly up to 12.8 µM. The procedure, abridged:
as §1

The test system of the next assay is CP260. As to conditions: P. falciparum in erythrocytes, SYBR Green DNA, 72 h; series mostly up to 12.8 µM. The procedure, abridged: as §1
The test system of another assay is CP262. Conditions: P. falciparum in erythrocytes, SYBR Green DNA, 72 h; series mostly up to 12.8 µM. The procedure, abridged:
as §1

The next assay relates to CP266. Conditions: P. falciparum in erythrocytes, SYBR Green DNA, 72 h; series mostly up to 28.7 µM. The procedure, abridged:
as §1

Another assay deals with CP291. As to conditions: P. falciparum in erythrocytes, SYBR Green DNA, 72 h; series mostly up to 12.8 µM. Summed up:
as §1

The next assay concerns CP315. Conditions: P. falciparum in erythrocytes, SYBR Green DNA, 72 h; series mostly up to 12.8 µM. Summed up:
as §1

In the next assay the test system is CP325. Conditions: P. falciparum in erythrocytes, SYBR Green DNA, 72 h; series mostly up to 12.8 µM. The procedure, abridged: as §1
For the next assay, the system named is CP329. Conditions: P. falciparum in erythrocytes, SYBR Green DNA, 72 h; series mostly up to 12.8 µM. The procedure, abridged: as §1
In the next assay the test system is CP335. As to conditions: P. falciparum in erythrocytes, SYBR Green DNA, 72 h; series mostly up to 12.8 µM. The procedure, abridged:
as §1

The test system of another assay is ECU. Conditions: P. falciparum in erythrocytes, SYBR Green DNA, 72 h; series mostly up to 12.8 µM. Summed up: as §1
The subject of a further assay is GB4. Conditions: P. falciparum in erythrocytes, SYBR Green DNA, 72 h; series mostly up to 12.8 µM. Summed up:
as §1

A further assay deals with JCK. Conditions: P. falciparum in erythrocytes, SYBR Green DNA, 72 h; series mostly up to 12.8 µM. Summed up: as §1
The test system of a further assay is PAD. As to conditions: P. falciparum in erythrocytes, SYBR Green DNA, 72 h; series mostly up to 12.8 µM. The procedure, abridged:
as §1

Another assay has as its system TAB109. Conditions: P. falciparum in erythrocytes, SYBR Green DNA, 72 h; series mostly up to 12.8 µM. Summed up: as §1
Potency means the concentration at half of the fitted maximal effect.

`CN1CCCC[C@@H]1CCN1c2ccccc2Sc2ccc(S(C)=O)cc21` (stereo not given in full): the Potency entry with AA1029, in the assay on ATS95, with C2A, in the assay with CP211, in the assay with CP215 and in the assay on CP217 was “inactive” in each case. For the same compound, the Potency result in the assay on CP252, in the assay on CP260, with CP262, in the assay on CP266, in the assay with CP291 and with CP315 was “inactive” in each case. Besides, the Potency entry with CP325, in the assay with CP329, in the assay with CP335, in the assay on ECU, in the assay with GB4 and with JCK was “inactive” in each case. The Potency result with PAD and with TAB109 was “inactive” each time.

Regarding `CC(=O)OCC1=C(C(=O)O)N2C(=O)[C@@H](NC(=O)CSc3ccncc3)[C@@H]2SC1`, the Potency entry with AA1029, in the assay on ATS95, in the assay with C2A, in the assay on CP211, with CP215 and with CP217 was “inactive” each time. Also, the Potency entry in the assay with CP252, in the assay with CP260, with CP262, with CP266, in the assay with CP291 and in the assay with CP315 was “inactive” in each case. The Potency result in the assay with CP325, in the assay with CP329, with CP335, with ECU, with GB4 and in the assay on JCK was “inactive” each time. In addition, the Potency result in the assay with PAD and in the assay on TAB109 was “inactive” in each case.

As to `CC[C@@]12CCCN3CCc4c(n(c5ccccc45)C(=O)C1)[C@H]32`, the Potency entry in the assay with AA1029, in the assay with ATS95, in the assay on C2A, in the assay with CP211, in the assay on CP215 and in the assay on CP217 was “inactive” each time. The Potency entry in the assay on CP252, in the assay on CP260, in the assay with CP262, with CP266, with CP291 and with CP315 was “inactive” each time. Moreover, the Potency result with CP325, in the assay on CP329, in the assay on CP335, with ECU, with GB4 and in the assay with JCK was “inactive” in each case. The Potency entry in the assay on PAD and with TAB109 was “inactive” throughout.

Consider `CCCN(CCC)C(=O)[C@@H](CCC(=O)O)NC(=O)c1ccccc1`, for which the Potency result with AA1029, with ATS95, in the assay on C2A, with CP211, in the assay on CP215 and with CP217 was “inactive” in each case. The Potency result in the assay with CP252, in the assay on CP260, with CP262, with CP266, with CP291 and in the assay on CP315 was “inactive” throughout. Besides, the Potency entry in the assay on CP325, in the assay with CP329, in the assay on CP335, in the assay with ECU, in the assay with GB4 and in the assay on JCK was “inactive” throughout. Further, the Potency entry in the assay on PAD and with TAB109 was “inactive” in each case.

With `CO/N=C(\C(=O)N[C@@H]1C(=O)N2C(C(=O)O)=C(COC(C)=O)CS[C@@H]12)c1csc(N)n1`, the Potency entry with AA1029, in the assay with ATS95, in the assay with C2A, in the assay on CP211, with CP215 and in the assay with CP217 was “inactive” in each case. Also, the Potency entry in the assay on CP252, in the assay with CP260, in the assay with CP262, in the assay with CP266, with CP291 and in the assay with CP315 was “inactive” each time. The Potency result in the assay on CP325, in the assay on CP329, with CP335, in the assay with ECU, in the assay on GB4 and in the assay with JCK was “inactive” throughout. Also, the Potency result in the assay with PAD and in the assay on TAB109 was “inactive” each time.

For the compound `CC(C)NC[C@H](O)c1cc(O)cc(O)c1`, the Potency result with AA1029, in the assay with ATS95, in the assay on C2A, in the assay with CP211, in the assay with CP215 and with CP217 was “inactive” in each case. The Potency entry in the assay with CP252, with CP262, in the assay with CP266, in the assay with CP291, in the assay on CP315 and in the assay with CP325 was “inactive” throughout. Moreover, the Potency result with CP329, in the assay on CP335, in the assay with ECU, in the assay with GB4, in the assay on JCK and in the assay with PAD was “inactive” each time. The Potency entry in the assay with TAB109 is “inactive”.

Consider `CCn1cc(C(=O)O)c(=O)c2cc(F)c(N3CCN[C@@H](C)C3)c(F)c21`, for which the Potency entry in the assay with AA1029, in the assay on ATS95, in the assay with C2A, with CP211, with CP215 and in the assay on CP217 was “inactive” each time. Besides, the Potency entry with CP252, in the assay on CP260, in the assay on CP262, with CP266, in the assay on CP315 and with CP329 was “inactive” throughout. In addition, the Potency result with ECU, in the assay with GB4 and in the assay with PAD was “inactive” in each case.

Consider `C[C@@H](CCc1ccccc1)NC[C@H](O)c1ccc(O)c(C(N)=O)c1`, for which the Potency entry in the assay with AA1029, with ATS95, in the assay with C2A, in the assay on CP211, in the assay with CP215 and in the assay with CP217 was “inactive” throughout. Moreover, the Potency entry in the assay with CP252, with CP260, in the assay on CP262, with CP266, in the assay with CP291 and in the assay with CP315 was “inactive” each time. In addition, the Potency entry in the assay with CP325, with CP329, with CP335, in the assay with JCK and in the assay with TAB109 was “inactive” throughout.

For `NC(=O)c1cc[n+](CC2=C(C(=O)O)N3C(=O)[C@@H](NC(=O)[C@H](c4ccccc4)S(=O)(=O)[O-])[C@@H]3SC2)cc1`, the Potency is 3550 nM (active) in the assay with ATS95; 1410 nM (active) in the assay on CP260; 4550 nM (active) in the assay with CP325; 1610 nM (active) in the assay with CP335; 2000 nM (active) with ECU; 907 nM (active) in the assay on GB4. Moreover, the Potency in the assay with JCK is 4470 nM (active); in the assay with PAD it was 1410 nM (active); with TAB109 it was 1410 nM (active). The Potency result with CP262 is “inactive”.

Turning to `CC(C)(C)NC[C@H](O)c1cc(O)cc(O)c1`, the Potency entry in the assay on AA1029, with ATS95, in the assay with C2A, with CP215, in the assay on CP217 and in the assay with CP252 was “inactive” throughout. Besides, the Potency result in the assay on CP260, in the assay on CP266, in the assay on CP291, with CP315, with CP325 and in the assay on CP329 was “inactive” in each case. The Potency result in the assay on CP335, with ECU, with GB4, with JCK and in the assay on PAD was “inactive” each time.

In the case of `CC(=O)O[C@@H](C)C[N+](C)(C)C`, the Potency entry with AA1029, in the assay on C2A, with CP211, in the assay with CP217, in the assay with CP252 and in the assay with CP260 was “inactive” throughout. In addition, the Potency entry in the assay on CP262, with CP266, in the assay with CP291, in the assay on CP315, in the assay on CP325 and in the assay with CP329 was “inactive” throughout. Besides, the Potency result in the assay on CP335, in the assay with ECU, with GB4, in the assay on JCK and with TAB109 was “inactive” in each case.
